A number with no mark means an inactive call. Results filed as inconclusive are left out. A call without a number means that no potency is given here. Calls of active or inactive are those of the source. Unless noted, the call rests on the fitted dose curve; in most records, active means well fitted curve in the direction sought with a large enough effect in the repeat runs; inconclusive means weak or mixed curves; inactive means no such curve, though single readings can be large; an effect the other way counts as inactive or inconclusive.
Legend:
[1] = qHTS assay for small molecule agonists of the p53 signaling pathway (AID 651631; calls by dose curve; further: nearly all actives have a fitted effect of over 15% in size; further: potency means the concentration at half of the fitted maximal effect)
Procedure, shortened: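 p53RE-bla HCT-116 cells; compounds 16 h, 37 °C; LiveBLAzer B/G FRET substrate 2 h RT; fluorescence intensity read-out, qHTS format.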

[2] = qHTS assay for small molecule agonists of the p53 signaling pathway - cell viability (AID 651633; calls by dose curve; further: nearly all actives have a fitted effect of over 30% in size; further: potency means the concentration at half of the fitted maximal effect)
Procedure, shortened: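 p53RE-bla cells were treated with compound for 16 hours at 37 C. Cytotoxicity was then measured as CellTiter-Glo luminescence after 30 min at room temperature.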

[3] = qHTS assay for small molecules that induce genotoxicity in human embryonic kidney cells expressing luciferase-tagged ATAD5 - cell viability (AID 651634; calls by dose curve; further: nearly all actives have a fitted effect of over 25% in size; further: potency means the concentration at half of the fitted maximal effect)
Procedure, shortened: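 HEK293T cells carrying luciferase-tagged ATAD5, 2,000 cells/well, exposed to compound for 15.5 hr at 37C. Viability read as live-cell protease activity by CellTiter-Fluor fluorescence after 30 min at 37C.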

[4] = qHTS assay to test for compound auto fluorescence at 590 nm (red) in HepG2 cells (AID 720674)
Procedure, shortened: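 HepG2 cells, 2,000 per well in MEM with 10% FBS, attached overnight at 37 C, then got 23 nL compound or DMSO. After 1 hr at 37 C, 5% CO2, red fluorescence was read at 540/590 nm against Rose Bengal sodium as reference.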

[5] = qHTS assay to test for compound auto fluorescence at 535 nm (green) in HepG2 cells (AID 720675)
[6] = qHTS assay to test for compound auto fluorescence at 590 nm (red) in HEK293 cells (AID 720679)
Procedure, shortened: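 We plated HEK293 cells in 10% dialyzed FBS medium, let them adhere for 4-5 hr, then added 23 nL compound. Overnight at 37C and 5% CO2 preceded fluorescence measurement at 540/590nm.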

[7] = qHTS assay for small molecule disruptors of the mitochondrial membrane potential - cell viability (AID 720634; calls by dose curve; further: nearly all actives have a fitted effect of over 20% in size; further: potency means the concentration at half of the fitted maximal effect)
Procedure, shortened: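 HepG2 cells, 2,000 per well, attached overnight, then treated 1 hr at 37 C, 5% CO2. Viability read as ATP by CellTiter-Glo luminescence after 30 min at room temperature. Read in the same wells as the m-MPI membrane-potential dye assay.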

[8] = qHTS assay to test for compound auto fluorescence at 460 nm (blue) in HEK293 cells (AID 720678)
Procedure, shortened: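 Triamterene serves as the blue fluorophore standard. Compound signal at 405/460 nm is read in HEK293 wells (2,000 cells, 10% dialyzed FBS) after overnight treatment at 37C.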

[9] = qHTS assay for small molecule disruptors of the mitochondrial membrane potential (AID 720635); further: potency means the concentration at half of the fitted maximal effect
Procedure, shortened: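 HepG2 cells exposed to compound 1 hr at 37C, then Mito-MPS dye 30 min. Ratio read of aggregate (540/590 nm) versus monomer (490/535 nm) fluorescence.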

[10] = qHTS assay for small molecules that induce genotoxicity in human embryonic kidney cells expressing luciferase-tagged ATAD5 (AID 651632); further: nearly all actives have a fitted effect of over 15% in size
Procedure, shortened: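 HEK293T cells carrying luciferase-tagged ATAD5 were given compound or DMSO vehicle and incubated 16 hr at 37C, 5% CO2. Luciferase activity was read after 30 min at room temperature with Amplite; a rise signals genotoxic stress.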

Row | SMILES | Potency [1] | Potency [2] | Potency [3] | Potency [4] | Potency [5] | Potency [6] | Potency [7] | Potency [8] | Potency [9] | Potency [10] | fluorescence, relative to Rose Bengal [4] | fluorescence, % of fluorescein control [5] | fluorescence, % of triamterene [8] | fluorescence, % of fluorescent control [6]
1 | Oc1c(Br)cc(Br)c2cccnc12 | 5.96 µM (active) | 6.68 µM (active) | inactive | inactive | inactive | inactive | – | – | – | – | – | – | – | –
2 | Cn1cnc2ncnc(N)c21 | inactive | inactive | inactive | inactive | inactive | inactive | inactive | inactive | – | – | – | – | – | –
3 | COc1cc(C=C2CCC/C(=C\c3ccc(O)c(OC)c3)C2=O)ccc1O | 11.9 µM (active) | 16.8 µM (active) | 23.7 µM (active) | inactive | inactive | inactive | – | inactive | 4.95 µM (active) | – | – | – | – | –
4 | CCN(CC)c1ccc(N)cc1 | – | inactive | – | inactive | inactive | inactive | – | – | 49.9 µM (active) | inactive | – | – | – | –
5 | Oc1ccc(-c2ccccc2)c(Cl)c1 | – | 61.1 µM (active) | – | inactive | inactive | inactive | – | inactive | 8.63 µM (active) | inactive | – | – | – | –
6 | CCO[Si](CCCSSSSCCC[Si](OCC)(OCC)OCC)(OCC)OCC | – | inactive | inactive | inactive | inactive | inactive | inactive | inactive | – | inactive | – | – | – | –
7 | O[C@@H](c1cc(C(F)(F)F)nc2c(C(F)(F)F)cccc12)[C@H]1CCCCN1 | – | 21.1 µM (active) | 23.7 µM (active) | inactive | inactive | inactive | – | inactive | – | inactive | – | – | – | –
8 | CCCCN(CCCC)CCC(O)c1cc2c(Cl)cc(Cl)cc2c2cc(C(F)(F)F)ccc12 (stereo unspecified) | – | inactive | inactive | – | – | – | – | – | – | inactive | 0.511% [at 18.6 µM] | 0.0229% [at 18.6 µM] | -0.234% [at 18.6 µM] | 0.217% [at 18.6 µM]
9 | Cc1cccc(C)c1NC(=O)CN1CCN(CCCC(c2ccc(F)cc2)c2ccc(F)cc2)CC1 | – | inactive | inactive | – | – | – | inactive | – | – | inactive | -0.479% [at 18.6 µM] | 0.0022% [at 18.6 µM] | – | 0.0665% [at 18.6 µM]
10 | Cc1c(C)n(Cc2ccccc2)c2ccc(C(=O)OCCN(C)C)cc12 | – | inactive | inactive | inactive | inactive | inactive | inactive | inactive | – | inactive | – | – | – | –
11 | CN(C)c1ccc(N=NS(=O)(=O)O)cc1 | – | inactive | – | inactive | inactive | inactive | – | inactive | 2.17 µM (active) | inactive | – | – | – | –
12 | Cc1ccc(N)cc1O | – | inactive | inactive | inactive | inactive | inactive | – | – | 17.2 µM (active) | inactive | – | – | – | –
13 | O=Nc1ccc(NO)cc1 | – | inactive | inactive | inactive | inactive | inactive | – | inactive | 50.5 µM (active) | inactive | – | – | – | –
14 | Brc1ccccc1-c1ccccc1 | – | inactive | inactive | inactive | inactive | inactive | – | inactive | 51.6 µM (active) | inactive | – | – | – | –
15 | CC(C)(C)CC(C)(C)c1ccccc1O | – | 43.5 µM (active) | – | inactive | inactive | inactive | 27.4 µM (active) | inactive | 2.18 µM (active) | inactive | – | – | – | –
16 | CNC(=S)NN | – | inactive | – | inactive | inactive | inactive | inactive | inactive | – | inactive | – | – | – | –
17 | CCN(CC)CCCN(c1ccccc1)C1Cc2ccccc2C1 | – | 13.3 µM (active) | 23.7 µM (active) | inactive | inactive | inactive | 29.8 µM (active) | inactive | – | inactive | – | – | – | –
18 | C[Si](C)(C)Cl | – | inactive | – | inactive | inactive | inactive | inactive | inactive | – | inactive | – | – | – | –
19 | O=Cc1ccc(F)cc1 | – | inactive | – | inactive | inactive | inactive | inactive | inactive | – | inactive | – | – | – | –
20 | c1cc2c3c(c1)ccc1cccc(c13)C2 | – | inactive | – | inactive | inactive | inactive | – | inactive | 62.4 µM (active) | inactive | – | – | – | –
21 | Cc1ccc2ccc3cccc4ccc1c2c34 | – | inactive | – | inactive | inactive | inactive | inactive | inactive | 38.5 µM (active) | inactive | – | – | – | –
22 | C=C[C@](C)(O)CC[C@@H]1[C@@]2(C)CCCC(C)(C)[C@@H]2CC[C@@]1(C)O | – | 61.1 µM (active) | – | inactive | inactive | inactive | – | inactive | 43.3 µM (active) | inactive | – | – | – | –
23 | O=C1NCN(c2ccccc2)C12CCN(CCCC(c1ccc(F)cc1)c1ccc(F)cc1)CC2 | – | 26.6 µM (active) | 26.6 µM (active) | inactive | inactive | inactive | – | inactive | 19.7 µM (active) | inactive | – | – | – | –
24 | CCN(CC)CCOC(=O)C1(C2CCCCC2)CCCCC1 | – | inactive | inactive | inactive | inactive | inactive | inactive | – | – | inactive | – | – | – | –
25 | c1ccc(Sc2ccccc2)cc1 | – | inactive | inactive | inactive | inactive | inactive | inactive | inactive | – | inactive | – | – | – | –
26 | CCOC(=O)[C@@](C)(N)Cc1ccc(O)c(O)c1 | – | inactive | – | – | – | – | inactive | – | inactive | inactive | -0.208% [at 18.6 µM] | -0.17% [at 18.6 µM] | – | 0.559% [at 18.6 µM]

From PubChem BioAssay (Tox21)
